Here are results for 31 compounds from PubChem BioAssay AID504770 (ICCB-Longwood Screening Facility, Harvard Medical School, 2011).

Hit rate of the full screen: of about 130,000 compounds, about 350 (0.27%) were called active. Cut-off read from the data, not from the text of the source: active = z-score below about -2 (passing the limit was not always enough); inactive = the rest. The full list was thinned out, with actives kept by preference.

This experiment is described as follows: PubChem AID 504770. The conditions noted are these: E. coli YBA685 rctB-dependent plasmid, OD600 growth, 3 h; stronger effect = lower value.
`O=C(CC(NCc1ccco1)C(=O)O)Nc1cccc(C(F)(F)F)c1` (stereo unspecified): the z-score is 1.45 (inactive). As for `O=c1c(/C=N/O)coc2ccc(Cl)cc12`, the figure is -3.05 (active).

`CC(C)N1CCC(=O)N(c2ccccc2Cl)C1=O`: the z-score is 0.25 (inactive). As for `O=C(CCSc1nc(-c2ccco2)cc(C(F)(F)F)n1)N1CCCC1`, the figure is 0.85 (inactive); as for `O=C(COc1ccc(Cl)cc1)Nc1c(-c2ccc(F)cc2)nc2ccccn12`, -0.15 (inactive). With `N#CC(C#N)=Cc1ccc(-c2cccc(C(=O)O)c2)o1`, the z-score was 1.85 (inactive).

For `O=S1(=O)CCN(Cc2cc(F)cc3c2OCOC3)CC1`, the z-score is 0.35 (inactive). As for `Cc1ccc2c(c1)c1c(n2CC(O)CN2CCCCC2)C(=O)CCC1` (stereo unspecified), the figure is -0.35 (inactive). As for `O=C(c1[nH]nc2c1CCc1ccccc1-2)N1CCCC1`, the z-score was -0.15 (inactive). Turning to `O=C(Nc1ccc(F)cc1)n1ncc2cc(Cl)ccc21`, the z-score is 1.1 (inactive). As for `O=C1CCCC2=C1C(c1ccccn1)Nc1ccc3ncccc3c12` (stereo unspecified), the figure is -0.55 (inactive); as for `Cc1onc(-c2c(Cl)cccc2Cl)c1/C=N/O`, -0.4 (inactive); as for `COCCn1c(C)cc(C(=O)COC(=O)Cn2c(C)csc2=O)c1C`, -0.2 (inactive).

Consider `COc1ccc(-c2cc(C(=O)NCCCN3CCOCC3)no2)cc1`, for which the z-score is 0.4 (inactive). Then `COc1ccc(C(=O)Nc2ccc(-n3nncc3-c3ccccc3)cc2)cc1`, with -0.9 (inactive); and `CCOc1ccc(NCc2nc3ccccc3n2C)cc1`, with 0.75 (inactive). As for `CCOc1ncccc1C(=O)OCC(=O)N1C(C)CCCC1C` (stereo unspecified), the figure is -5.9 (active).

On to `O=C(COc1c(-c2ccco2)oc2ccccc2c1=O)NCCc1ccccc1`, for which the z-score is 0.9 (inactive).

Consider `COc1ccc2c(CC(=O)OCc3cc(Cl)c4c(c3)OCCCO4)coc2c1`, for which the z-score is -0.55 (inactive). Regarding `COc1ccc(CNC(=O)COc2ncnc3ccccc23)cc1`, the z-score was 0.2 (inactive). As for `Oc1c(Cl)cc(Cl)c(Cl)c1Cc1c(O)c(Cl)cc(Cl)c1Cl`, the figure is -3.25 (active). Consider `S=C1SCN(CCN2CCOCC2)CN1Cc1ccccc1`, for which the z-score was -2.95 (active). Regarding `CC(C)CNC(=O)c1cc(-c2ccc(Br)cc2)on1`, the z-score was -0.2 (inactive).

`CCOC(=O)N1CCN(c2nc(-c3ccccc3)no2)CC1`: the z-score is 0 (inactive). Then `COC(=O)c1ccc(CNC(=O)C(C)Sc2ccccc2)cc1` (stereo unspecified), with -0.15 (inactive).

Take `NC(=O)CSc1ccccc1NC(=O)c1cc(-c2cccs2)nn1-c1ccccc1`: the z-score is 3.15 (inactive).

Consider `CCOc1ncccc1C(=O)Nc1ccc2c(c1)OCCO2`, for which the z-score was -0.25 (inactive). As for `C=CCNc1nc(SC)nc2ccccc12`, the figure is 1.45 (inactive).

In the case of `COc1ccc(NC(=O)C(=S)N2CCCCC2)cc1`, the z-score was -0.45 (inactive). Then `Cc1ccccc1C(CC(=O)O)N1Cc2ccccc2C1=O` (stereo unspecified), with -0.8 (inactive); and `COC(F)(C(=O)N1CCOCC1)C(F)(F)F` (stereo unspecified), with -0.4 (inactive).
